Measurements from PubChem BioAssay AID651558 (National Center for Advancing Translational Sciences (NCATS), 2012).
About 480 (40%) of roughly 1,200 compounds were called active. Not shown: some 29% with an inconclusive outcome. Some of the results follow. Unmarked numbers belong to inactive results. Calls follow the shape of the dose curve; as a rule, active = well fitted inhibition curve with a large enough effect; inconclusive = small, poorly fitted or top-dose-only effect; inactive = no such curve, though single readings can be large or run the other way.

assay: qHTS Assay to Find Inhibitors of Chronic Active B-Cell Receptor Signaling: Hit Validation in Primary Screen; conditions: ABC-DLBCL IkB-luc/CBR ratio luminescence, 4 h; series mostly up to 46.1 µM; activity change, negative = inhibition: at the top concentration; also: nearly all actives have a fitted effect of over 75% in size
How it was run: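 TMD8 ABC-DLBCL cells carrying doxycycline-inducible IkBa-green luciferase fusion and free red luciferase, 0.5% FBS, dosed 46 uM–3 nM with doxycycline for 4 h at 37C. Green/red luminescence ratio normalized to basal and 10 uM MG-132.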
% is scaled to controls: 0 for no effect and ±100 for the full control effect; potency is read from the fitted curve at half-maximal effect.

| Compound | activity change, negative = inhibition | Potency |
| --- | --- | --- |
| COC(=O)Nc1nc(-c2ccccc2)c(C(=O)c2ccc(Cl)cc2)s1 |  | 3.66 µM (active) |
| O=C(CSc1cccc[n+]1[O-])c1ccc(Cl)s1 | -3.25% |  |
| NNC(=O)c1[nH]c2ccc(Cl)cc2c1-c1ccccc1 | -12.8% |  |
| CCc1ccc(NC(=O)C(C)OC(=O)/C=C/c2ccc(O)c(OC)c2)cc1 (stereo unspecified) |  | 20.6 µM (active) |
| Cc1cccc(C)c1OCC(=O)N/N=C/C=C/c1ccco1 | -9.1% |  |
| Cc1cc(NC2CCCCC2)nc2ccccc12 | 81.7% |  |
| COc1cccc(-c2nnc(SCC(=O)Nc3cc(C)on3)o2)c1 | -9.43% |  |
| CC(NC(=O)c1ccc(S(=O)(=O)NCc2ccco2)cc1)c1ccc(F)cc1 (stereo unspecified) | -8.65% |  |
| COc1cc(C(=O)N/N=C(\C)Cc2ccccc2)cc(OC)c1OC | -14% |  |
| COc1cc(OC)cc(C(=O)NCc2cc(C)nc3ccccc23)c1 | -13.4% |  |
| Nc1nc(SCc2nc(-c3ccccc3)no2)[nH]c(=O)c1-c1ccccc1 |  | 20.6 µM (active) |
| Cc1cc(Cl)ccc1OCCCC(=O)NO |  | 16.4 µM (active) |
| COc1ccc(/C=N\NC(=O)c2c(C)nc3ccc(Br)cn23)cc1 | 30.1% |  |
| O=[N+]([O-])c1cc(O)c2ncccc2c1 | -2.48% |  |
| Cc1ccc(C2OCC3(CO)COC(c4ccc(C)cc4)N23)cc1 (stereo unspecified) | -6.87% |  |
| NC(=S)N=Nc1c(O)n(CCCl)c2ccccc12 | -8.32% |  |
| CCN(CC)c1ccc(NC(=O)c2cc(OC)cc(OC)c2)c(C)c1 |  | 6.51 µM (active) |
| O=C(N/N=C/c1ccccc1)c1[nH]c2ccc(Br)cc2c1-c1ccccc1 |  | 0.517 µM (active) |
| COc1ccccc1-c1nc2c3ccccc3nc(=S)n2[nH]1 | -12.7% |  |
| COc1cccc(/C=N/Nc2nc(Nc3ccccc3)nc(-n3nc(C)cc3C)n2)c1O |  | 0.92 µM (active) |
| COc1cc(C(=O)N2CCN(c3cc(Cl)ccc3Cl)CC2)cc(OC)c1OC |  | 1.16 µM (active) |
| O=C(CCCN1C(=O)/C(=C/c2ccccc2OC(F)F)SC1=S)Nc1cccnc1 |  | 7.31 µM (active) |
| CC(C)(C)NNC(=S)Nc1cccc(F)c1 | -8.63% |  |
| Nc1ncnc2c1ncn2[C@@H]1O[C@H](COP(=O)(O)O)[C@@H](O)[C@H]1O | 110% |  |

| Compound | activity change, negative = inhibition | Potency |
| --- | --- | --- |
| COCCn1c(-c2cccc([N+](=O)[O-])c2)nc2c1c(=O)[nH]c(=O)n2Cc1ccccc1 | 39.2% |  |
| COC(=O)c1ccccc1NC(=O)Cn1c(-c2nonc2N)nc2ccccc21 |  | 0.731 µM (active) |
| COC(=O)c1ccc(CNC(=O)Cn2cnc3c(NCc4ccccc4)ncnc32)cc1 | -3.53% |  |
| COc1ccccc1NS(=O)(=O)c1ccc(-c2cnc(C3CC3)o2)cc1 | 36.3% |  |
| Cc1ccc(Cl)cc1NC(=S)N/N=C/c1cccc2ccccc12 | 94.8% |  |
| COc1ccc(C2=Nn3c(nnc3-c3ccccc3OC)SC2)cc1OC |  | 1.3 µM (active) |
| CN(C)c1nc(=Nc2cccc(Cl)c2)ss1 |  | 20.6 µM (active) |
| O=C(Cc1ccc(-c2ccccc2)cc1)NCc1ccccc1 |  | 0.517 µM (active) |
| COc1cccc2sc(Nc3nnc(-c4ccccc4Cl)o3)nc12 |  | 8.2 µM (active) |
| COc1ccc(N=N/C(=C\O)C(=O)c2ccco2)cc1 | 118% |  |
| CCCC1=Nc2cc(C(=O)NCCCOC(C)C)ccc2Sc2ccccc21 |  | 20.6 µM (active) |
| Nc1ncnc2c1ncn2[C@@H]1O[C@H](CNC(=O)[C@@H]2CCCN2S(=O)(=O)c2ccc(F)cc2)[C@@H](O)[C@H]1O | -11% |  |
| Cc1ccc(C(=O)O)cc1NC(=S)NC(=O)C(c1ccccc1)c1ccccc1 | -10.3% |  |
| Cc1nn(C)cc1CNC(=O)COc1ccc(Cl)cc1Cl | -20.7% |  |
| CCCC(=O)Nc1ccc(C(=O)N/N=C/c2cccnc2)cc1 | -1.77% |  |
| O=C(OCC(=O)c1ccc[nH]1)c1ccc(Cl)c(Cl)c1 | -4.68% |  |
| CCOc1ccc(CCNC(=O)c2cc(=O)[nH]c3ccc(S(=O)(=O)N4CCCCC4C)cc23)cc1OCC (stereo unspecified) | 13.6% |  |
| CC1CCCCN1C(=S)NC(=O)c1cccs1 (stereo unspecified) | -6.25% |  |
| COc1cc(NC(=O)COC(=O)Cc2ccc(-c3ccccc3)cc2)cc(OC)c1 | -9.19% |  |
| C#CCOCCOCCOCCNc1nc(N2CCN(C(=O)[C@H](C(C)C)n3cc(CCO)nn3)CC2)nc(N2CCN(C(=O)[C@H]([C@@H](C)CC)n3cc(CCCN=C(N)N)nn3)CC2)n1 | 49.8% |  |
| COc1ccc(-c2cc(C(=O)NN)[nH]n2)cc1OC | -13.1% |  |
| CCc1ccc(/C=N/NC(=O)c2cc(C3CC3)nc3ccccc23)s1 |  | 16.4 µM (active) |
| O=C(CCl)Nc1cccc(S(=O)(=O)NC2=NCCCCC2)c1 |  | 8.2 µM (active) |
| COCCNC(=S)N/N=C(\C)c1ccc(Cl)s1 | -11.5% |  |

| Compound | activity change, negative = inhibition | Potency |
| --- | --- | --- |
| Oc1c(CN2CCN(c3ccccc3)CC2)cc(Br)c2cccnc12 | -2.8% |  |
| CNC(=S)N/N=C(\C)c1cccc([N+](=O)[O-])c1 | 36% |  |
| Cc1ccc2[nH]c(-c3ccccc3)cc(=O)c2c1 |  | 5.17 µM (active) |
| O=C(Cc1n[nH]c(=O)c2ccccc12)OCC(=O)c1ccc2c(c1)OCCO2 |  | 20.6 µM (active) |
| COc1ccc(NC(=O)C(=O)NCC2CCCN2S(=O)(=O)c2ccc(C)cc2)cc1 (stereo unspecified) |  | 0.517 µM (active) |
| Cc1nc2ncccn2c1-c1csc(Nc2ccc(N(C)C)cc2)n1 |  | 7.31 µM (active) |
| COc1ccc(CNC(=O)COc2ccc(C(=O)c3ccc(F)cc3)cc2)cc1 |  | 3.26 µM (active) |
| O=C(CCl)Nc1cc(S(=O)(=O)N2CCCCCC2)ccc1Cl |  | 20.6 µM (active) |
| Cc1ccc(C)c(-n2c3nc(=O)[nH]c(=O)c-3cc3cc([N+](=O)[O-])ccc32)c1 | 59.5% |  |
| C=CCC(CC(O)COCCC)C(=O)NNC(=S)Nc1ccccc1 (stereo unspecified) | -5.99% |  |
| COc1cc(-c2noc(C)c2-c2ccc3[nH]ccc3c2)cc(OC)c1OC |  | 14.6 µM (active) |
| CCOc1ccc2nc(NC(=O)c3ccccn3)sc2c1 |  | 14.6 µM (active) |
| CCCC(=O)Nc1ncnc2c1ncn2[C@@H]1O[C@@H]2COP(=O)(O)O[C@H]2[C@H]1OC(=O)CCC | -15.4% |  |
| CCOc1ccc(Nc2cc(C)nc(-n3nc(C)cc3C)n2)cc1 |  | 3.26 µM (active) |
| COc1ccc(/C(C)=N/Nc2ncc(Cl)cc2Cl)c(O)c1 | -7.99% |  |
| Cc1cn(-c2cccnc2)c(C)c1CNC[C@H]1O[C@@H](n2cnc3c(N)ncnc32)[C@H](O)[C@@H]1O | 34.9% |  |
| Oc1ccc(-c2nc3cnccn3c2Nc2ccc3c(c2)OCCO3)cc1 |  | 23.1 µM (active) |
| CN1CCN(Cc2cc(COCc3ccccc3)c3cccnc3c2O)CC1 | -1.6% |  |
| O=C(CSc1nnnn1-c1ccccc1)Nc1nsc(-c2ccc(Cl)cc2)n1 | 93.8% |  |
| CCOC(=O)c1[nH]c(C)c(C(=O)OCC)c1C |  | 18.4 µM (active) |
| COc1cc(OC)c(OC)cc1/C=C/C(=O)c1ccc(NS(=O)(=O)c2ccc(C)cc2)cc1 |  | 13 µM (active) |
| CNC(=S)N/N=C(\C)c1ccc(Cl)c(Cl)c1 | -22% |  |
| O=C(NN=C1CCCC1)c1n[nH]c2c1CCC2 | -10.7% |  |
| COc1cc(C(=O)N/N=C/C2CC=CCC2)cc(OC)c1OC (stereo unspecified) | -7.05% |  |

| Compound | activity change, negative = inhibition | Potency |
| --- | --- | --- |
| Oc1ccccc1-n1c(-c2ccccc2)ccc1-c1ccccc1 | -13.2% |  |
| CCOc1ccccc1OCC(=O)N/N=C(\C)Cc1ccc(OC)cc1 | -13.1% |  |
| CCOC(=O)c1[nH]c(C)c(C(=O)Nc2cc(Cl)ccc2C)c1C |  | 7.31 µM (active) |
| Cc1ccc(-n2cc(CNCCc3ncc(C)[nH]3)c(-c3ccc(F)cc3)n2)cc1 | -19.7% |  |
| NS(=O)(=O)c1cc(C(=O)OCC(=O)N2CCc3ccccc3C2)ccc1Cl | -3.34% |  |
| CCOC(=O)c1c(C)c(C(=O)OCC)n(C)c1C |  | 6.51 µM (active) |
| C/C(=N/NC(=O)COc1cc(C)ccc1C(C)C)C(=O)O | -2% |  |
| CCc1nnc(NC(=O)CSc2nnc(-c3ccccc3NC(=O)c3ccccc3)o2)s1 | -5.82% |  |
| O=S(=O)(Nc1cccc2cccnc12)c1ccccc1 |  | 13 µM (active) |
| COc1cccc(C2NC(=S)NC(C)=C2C(=O)c2ccccc2)c1OC (stereo unspecified) |  | 16.4 µM (active) |
| COc1ccccc1-n1cnc2cc(NCc3cccs3)ccc21 |  | 16.4 µM (active) |
| CC1CC(C)CN(S(=O)(=O)c2ccc(NC(=O)c3ccc(=O)[nH]c3)cc2)C1 (stereo unspecified) |  | 9.2 µM (active) |
| COc1ccccc1-c1cc(C(=O)Nc2cccnc2)no1 | 154% |  |
| COc1ccc(/C=C/C(=O)c2cc(Br)ccc2OC(=O)c2ccco2)cc1OC |  | 5.8 µM (active) |
| Cc1ccc(S(=O)(=O)N2CCN(C(=O)CSc3n[nH]c(N)n3)CC2)c(C)c1 | -6.01% |  |
| CCOc1ccc2[nH]c(C(=O)N/N=C/c3ccc(OC)cc3)cc2c1 |  | 2.91 µM (active) |
| COc1ccc(-c2c(-c3cc(OC)c(OC)c(OC)c3)noc2C)cn1 |  | 20.6 µM (active) |
| N=C1SCC(=O)N1c1ncc(Cc2cccc(Cl)c2)s1 |  | 20.6 µM (active) |
| Cc1ccc(C(=O)c2cc([N+](=O)[O-])ccc2N2CCOCC2)c(C)c1 |  | 4.61 µM (active) |
| CC[C@]12c3[nH]c4cc(CCC(=O)N(C)C)ccc4c3CCN1C(=O)[C@@H](CC(=O)NC/C=C(\C)CCC=C(C)C)C[C@@H]2C(=O)N1CCN(C(=O)c2ccco2)CC1 | 42.8% |  |
| COC(=O)c1cc(C(=O)N2CCN(c3cccc(Cl)c3)CC2)cc([N+](=O)[O-])c1 |  | 5.8 µM (active) |
| O=C(CSc1ncccc1C(=O)O)c1ccc2ccccc2c1 | -0.833% |  |
| C=CCn1c(SCC(=O)Nc2cccc(S(N)(=O)=O)c2)nc2sc(C)c(C)c2c1=O |  | 5.17 µM (active) |
| COc1ccc(/C=N/Nc2nccnc2Cl)c(OC)c1 |  | 23.1 µM (active) |
